Assay [1] concerns the target Dual specificity protein kinase CLK3 (Homo sapiens) (UniProt P49761). The conditions noted are these: at 1 µM.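 Also: each value is the mean inhibition of CLK3.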
In assay [2] the target is Dual specificity tyrosine-phosphorylation-regulated kinase 1A (Homo sapiens) (UniProt Q13627). Conditions: at 0.1 µM.
For assay [3] the target is unchanged. Conditions: at 1 µM.
The target in assay [4] is Dual specificity tyrosine-phosphorylation-regulated kinase 1B (Homo sapiens) (UniProt Q9Y463). Conditions: at 0.1 µM.
For assay [5] the target is unchanged. Conditions: at 1 µM.
The target in assay [6] is T1, Dual specificity tyrosine-phosphorylation-regulated kinase 2 (Homo sapiens) (UniProt Q92630).
T1 sequence (whole entry): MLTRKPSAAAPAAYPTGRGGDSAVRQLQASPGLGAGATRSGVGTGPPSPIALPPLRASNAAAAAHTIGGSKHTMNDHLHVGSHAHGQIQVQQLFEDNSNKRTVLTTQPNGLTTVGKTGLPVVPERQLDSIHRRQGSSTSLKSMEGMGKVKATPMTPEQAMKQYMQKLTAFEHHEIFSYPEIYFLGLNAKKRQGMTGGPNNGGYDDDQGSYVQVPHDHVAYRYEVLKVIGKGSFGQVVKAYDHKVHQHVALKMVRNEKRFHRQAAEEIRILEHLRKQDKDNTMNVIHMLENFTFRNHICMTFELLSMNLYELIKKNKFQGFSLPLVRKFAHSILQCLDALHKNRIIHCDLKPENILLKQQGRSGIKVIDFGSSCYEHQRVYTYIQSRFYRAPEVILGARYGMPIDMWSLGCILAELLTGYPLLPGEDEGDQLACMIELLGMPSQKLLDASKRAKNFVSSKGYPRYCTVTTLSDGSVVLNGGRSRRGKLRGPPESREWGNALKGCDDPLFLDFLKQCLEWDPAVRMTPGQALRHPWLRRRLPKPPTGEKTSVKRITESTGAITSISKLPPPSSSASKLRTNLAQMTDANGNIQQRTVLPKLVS
The conditions noted are these: at 0.1 µM.

Assay [7] concerns the target T1, Dual specificity tyrosine-phosphorylation-regulated kinase 2 (Homo sapiens). The conditions noted are these: at 1 µM.
The target of assay [8] is Glycogen synthase kinase-3 alpha (Homo sapiens) (UniProt P49840). The conditions noted are these: at 0.1 µM.
For assay [9] the target is unchanged. The conditions noted are these: at 1 µM.
Assay [10] addresses Glycogen synthase kinase-3 beta (Homo sapiens) (UniProt P49841). Conditions: at 0.1 µM.
The target is the same in assay [11]. Conditions: at 1 µM.
Assay [12] concerns the target Homeodomain-interacting protein kinase 1 (Homo sapiens) (UniProt Q86Z02). Conditions: at 0.1 µM.
Assay [13] has the same target. Conditions: at 1 µM.
Assay [14] has as its target T2, Homeodomain-interacting protein kinase 4 (Homo sapiens) (UniProt Q8NE63).
T2 sequence (whole entry): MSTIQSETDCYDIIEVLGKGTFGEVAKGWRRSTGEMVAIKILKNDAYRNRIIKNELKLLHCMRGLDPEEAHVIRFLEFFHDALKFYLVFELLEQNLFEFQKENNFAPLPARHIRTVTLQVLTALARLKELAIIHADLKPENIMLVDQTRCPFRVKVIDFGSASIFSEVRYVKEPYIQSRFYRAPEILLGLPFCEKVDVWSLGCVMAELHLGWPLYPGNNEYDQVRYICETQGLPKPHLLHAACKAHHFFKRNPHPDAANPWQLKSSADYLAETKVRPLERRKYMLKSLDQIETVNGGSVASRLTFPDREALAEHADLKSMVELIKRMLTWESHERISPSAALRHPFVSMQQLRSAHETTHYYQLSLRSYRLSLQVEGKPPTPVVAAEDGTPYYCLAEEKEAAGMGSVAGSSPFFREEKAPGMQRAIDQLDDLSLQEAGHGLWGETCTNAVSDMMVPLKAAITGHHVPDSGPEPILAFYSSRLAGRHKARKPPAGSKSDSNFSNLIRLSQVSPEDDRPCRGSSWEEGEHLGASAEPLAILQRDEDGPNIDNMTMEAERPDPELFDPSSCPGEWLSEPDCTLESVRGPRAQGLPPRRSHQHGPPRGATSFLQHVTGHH
The conditions noted are these: at 0.1 µM.

For assay [15], the target named is T2, Homeodomain-interacting protein kinase 4 (Homo sapiens). Conditions: at 1 µM.
Assay [16] concerns the target Mitogen-activated protein kinase 9 (Homo sapiens) (UniProt P45984). Conditions: at 0.1 µM.
The target is the same in assay [17]. The conditions noted are these: at 1 µM.
In assay [18] the target is Mitogen-activated protein kinase 1 (Homo sapiens) (UniProt P28482). The conditions noted are these: at 0.1 µM.
The target is the same in assay [19]. Conditions: at 1 µM.
The target in assay [20] is Mitogen-activated protein kinase 3 (Homo sapiens) (UniProt P27361). The conditions noted are these: at 0.1 µM.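 Also: each value is a mean inhibition figure.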
Sequence of Mitogen-activated protein kinase 3 (Homo sapiens) (P27361 whole entry): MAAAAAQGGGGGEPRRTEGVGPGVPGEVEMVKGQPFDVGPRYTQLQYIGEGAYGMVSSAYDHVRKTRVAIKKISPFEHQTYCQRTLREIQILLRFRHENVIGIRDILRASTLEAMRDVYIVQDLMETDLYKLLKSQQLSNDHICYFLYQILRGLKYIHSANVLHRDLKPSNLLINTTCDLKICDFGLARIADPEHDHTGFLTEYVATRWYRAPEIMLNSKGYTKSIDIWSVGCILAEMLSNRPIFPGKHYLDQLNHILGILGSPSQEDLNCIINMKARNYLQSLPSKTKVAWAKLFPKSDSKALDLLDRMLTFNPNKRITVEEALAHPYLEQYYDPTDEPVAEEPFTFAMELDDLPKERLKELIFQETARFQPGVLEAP

Sequence of Glycogen synthase kinase-3 alpha (Homo sapiens) (P49840 2-483 limits assumed): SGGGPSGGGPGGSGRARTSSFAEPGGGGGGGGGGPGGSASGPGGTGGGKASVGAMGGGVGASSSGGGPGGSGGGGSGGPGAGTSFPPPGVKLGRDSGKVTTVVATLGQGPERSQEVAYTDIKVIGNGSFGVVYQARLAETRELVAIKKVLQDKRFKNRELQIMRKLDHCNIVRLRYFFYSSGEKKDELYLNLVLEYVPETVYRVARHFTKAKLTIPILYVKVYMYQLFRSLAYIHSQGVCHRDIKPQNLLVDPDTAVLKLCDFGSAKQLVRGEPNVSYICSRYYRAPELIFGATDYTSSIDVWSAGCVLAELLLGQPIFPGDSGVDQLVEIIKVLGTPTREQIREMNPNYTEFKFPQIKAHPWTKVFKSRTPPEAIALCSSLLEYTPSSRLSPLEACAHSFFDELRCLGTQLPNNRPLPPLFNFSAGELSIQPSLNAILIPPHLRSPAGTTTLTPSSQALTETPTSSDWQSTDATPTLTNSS
Sequence of Homeodomain-interacting protein kinase 1 (Homo sapiens) (Q86Z02 whole entry, looked up): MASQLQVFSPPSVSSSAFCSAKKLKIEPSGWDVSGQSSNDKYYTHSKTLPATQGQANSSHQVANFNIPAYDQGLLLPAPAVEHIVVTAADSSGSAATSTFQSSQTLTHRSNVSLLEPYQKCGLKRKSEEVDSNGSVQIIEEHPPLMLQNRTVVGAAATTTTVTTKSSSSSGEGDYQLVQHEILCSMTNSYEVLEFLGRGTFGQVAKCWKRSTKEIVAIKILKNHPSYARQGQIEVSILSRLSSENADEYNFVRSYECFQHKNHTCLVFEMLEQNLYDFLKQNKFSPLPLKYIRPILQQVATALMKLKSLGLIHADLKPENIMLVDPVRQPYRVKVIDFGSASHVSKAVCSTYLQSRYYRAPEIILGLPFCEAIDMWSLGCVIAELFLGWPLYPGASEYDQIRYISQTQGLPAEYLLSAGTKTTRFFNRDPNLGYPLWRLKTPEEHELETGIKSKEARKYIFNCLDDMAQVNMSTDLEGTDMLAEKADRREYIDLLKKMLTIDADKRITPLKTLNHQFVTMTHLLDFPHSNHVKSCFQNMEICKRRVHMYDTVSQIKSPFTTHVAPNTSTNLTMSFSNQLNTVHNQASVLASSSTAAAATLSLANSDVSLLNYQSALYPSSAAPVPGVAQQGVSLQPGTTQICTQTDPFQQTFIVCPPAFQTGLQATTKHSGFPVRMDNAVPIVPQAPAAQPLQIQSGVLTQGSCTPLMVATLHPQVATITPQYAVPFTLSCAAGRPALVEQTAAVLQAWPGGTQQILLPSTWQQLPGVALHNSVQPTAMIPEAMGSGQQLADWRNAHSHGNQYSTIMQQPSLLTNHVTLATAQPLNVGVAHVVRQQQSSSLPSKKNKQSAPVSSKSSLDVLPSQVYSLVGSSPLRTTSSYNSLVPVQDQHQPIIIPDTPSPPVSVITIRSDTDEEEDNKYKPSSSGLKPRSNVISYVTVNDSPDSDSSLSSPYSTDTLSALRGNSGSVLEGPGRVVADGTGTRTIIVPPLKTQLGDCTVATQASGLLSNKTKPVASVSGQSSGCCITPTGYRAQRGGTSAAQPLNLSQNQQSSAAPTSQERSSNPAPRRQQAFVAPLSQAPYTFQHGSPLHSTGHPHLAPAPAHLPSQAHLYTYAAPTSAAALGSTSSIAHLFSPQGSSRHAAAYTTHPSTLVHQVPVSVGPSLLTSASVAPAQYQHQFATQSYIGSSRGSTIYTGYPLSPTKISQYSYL
Sequence of Dual specificity protein kinase CLK3 (Homo sapiens) (P49761 whole entry, looked up): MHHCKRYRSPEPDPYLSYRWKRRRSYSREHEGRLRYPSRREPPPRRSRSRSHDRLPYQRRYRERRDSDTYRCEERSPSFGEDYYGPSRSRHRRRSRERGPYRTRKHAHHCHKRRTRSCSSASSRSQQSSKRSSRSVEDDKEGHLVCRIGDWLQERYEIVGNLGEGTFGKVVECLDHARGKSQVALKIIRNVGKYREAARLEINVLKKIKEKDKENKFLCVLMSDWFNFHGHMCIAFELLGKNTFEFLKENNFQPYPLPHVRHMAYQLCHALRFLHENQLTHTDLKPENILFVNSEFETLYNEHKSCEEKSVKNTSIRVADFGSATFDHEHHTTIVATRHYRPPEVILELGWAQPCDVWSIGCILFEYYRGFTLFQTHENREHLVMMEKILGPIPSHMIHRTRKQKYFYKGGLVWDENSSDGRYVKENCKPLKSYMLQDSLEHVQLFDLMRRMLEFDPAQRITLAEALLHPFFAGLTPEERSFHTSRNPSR
Sequence of Dual specificity tyrosine-phosphorylation-regulated kinase 1B (Homo sapiens) (Q9Y463 whole entry, looked up): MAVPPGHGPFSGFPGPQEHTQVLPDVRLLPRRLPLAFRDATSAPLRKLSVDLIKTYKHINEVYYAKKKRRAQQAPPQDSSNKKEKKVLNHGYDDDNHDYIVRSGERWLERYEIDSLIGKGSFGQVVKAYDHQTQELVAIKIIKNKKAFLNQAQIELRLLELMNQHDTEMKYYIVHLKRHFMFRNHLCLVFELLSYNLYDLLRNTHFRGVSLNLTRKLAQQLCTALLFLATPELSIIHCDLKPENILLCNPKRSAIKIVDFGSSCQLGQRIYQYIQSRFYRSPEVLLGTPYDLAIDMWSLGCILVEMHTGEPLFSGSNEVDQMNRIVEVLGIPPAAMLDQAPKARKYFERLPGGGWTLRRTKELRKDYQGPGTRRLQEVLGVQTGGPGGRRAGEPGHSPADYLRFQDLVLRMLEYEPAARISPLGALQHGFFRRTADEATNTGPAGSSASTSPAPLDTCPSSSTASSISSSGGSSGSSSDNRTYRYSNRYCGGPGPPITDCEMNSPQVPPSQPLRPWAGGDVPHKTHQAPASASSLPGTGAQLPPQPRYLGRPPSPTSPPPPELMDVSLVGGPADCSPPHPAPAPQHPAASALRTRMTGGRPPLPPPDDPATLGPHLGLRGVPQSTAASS
Sequence of Glycogen synthase kinase-3 beta (Homo sapiens) (P49841 whole entry, looked up): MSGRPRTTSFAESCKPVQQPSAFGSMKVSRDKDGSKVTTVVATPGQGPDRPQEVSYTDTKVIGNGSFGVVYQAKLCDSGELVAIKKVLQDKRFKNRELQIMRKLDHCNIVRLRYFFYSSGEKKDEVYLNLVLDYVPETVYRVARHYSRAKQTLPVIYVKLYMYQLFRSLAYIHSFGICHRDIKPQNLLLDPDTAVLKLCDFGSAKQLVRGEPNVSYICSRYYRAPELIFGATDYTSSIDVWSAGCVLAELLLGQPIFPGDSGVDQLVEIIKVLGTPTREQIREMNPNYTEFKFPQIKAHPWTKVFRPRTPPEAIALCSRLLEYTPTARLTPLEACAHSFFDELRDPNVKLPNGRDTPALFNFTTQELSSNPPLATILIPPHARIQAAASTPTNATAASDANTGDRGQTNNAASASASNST
Sequence of Mitogen-activated protein kinase 1 (Homo sapiens) (P28482 whole entry): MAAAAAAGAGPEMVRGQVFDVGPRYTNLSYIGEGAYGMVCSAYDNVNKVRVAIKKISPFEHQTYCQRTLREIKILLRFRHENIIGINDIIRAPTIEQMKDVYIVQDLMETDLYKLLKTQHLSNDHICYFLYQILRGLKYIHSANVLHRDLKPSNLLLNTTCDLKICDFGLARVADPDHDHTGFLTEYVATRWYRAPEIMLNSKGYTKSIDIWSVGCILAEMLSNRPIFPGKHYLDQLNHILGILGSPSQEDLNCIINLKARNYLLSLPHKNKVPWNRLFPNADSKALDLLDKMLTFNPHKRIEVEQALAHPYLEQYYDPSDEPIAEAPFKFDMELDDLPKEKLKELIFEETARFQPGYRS
Sequence of Mitogen-activated protein kinase 9 (Homo sapiens) (P45984 whole entry, looked up): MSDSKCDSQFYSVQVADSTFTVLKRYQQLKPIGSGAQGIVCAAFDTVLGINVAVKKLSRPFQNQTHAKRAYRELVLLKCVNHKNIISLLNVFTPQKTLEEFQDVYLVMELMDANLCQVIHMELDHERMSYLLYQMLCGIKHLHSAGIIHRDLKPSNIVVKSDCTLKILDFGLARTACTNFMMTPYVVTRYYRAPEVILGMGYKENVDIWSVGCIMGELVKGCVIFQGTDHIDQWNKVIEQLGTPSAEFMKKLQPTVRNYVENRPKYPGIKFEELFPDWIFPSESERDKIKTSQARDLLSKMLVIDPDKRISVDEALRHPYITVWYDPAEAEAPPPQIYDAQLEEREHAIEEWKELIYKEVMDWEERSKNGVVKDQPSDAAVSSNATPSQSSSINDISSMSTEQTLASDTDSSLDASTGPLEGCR

As usually defined, the inhibition is the relative decrease from the control value, in per cent. `CCn1c(-c2nonc2N)nc2c(C#CC(C)(C)O)nc(O[C@@H](CN)c3ccccc3)cc21`: the inhibition in [1] is 1.71%; in [2] it was 1.79%; in assay [3], 7.95%; in assay [4] it was 2.3%; in assay [5], 9.96%; in assay [6], -1.27%. The inhibition in [7] turned out to be 0.08%; in [8], 52.7%; in [9], 86.1%; in [10], 53.4%; in assay [11] it was 84.6%; in assay [12], 10.4%. For the same compound, the inhibition was 55.3% in [13]; 3.23% in [14]; 36.3% in [15]; 2.01% in [16]; 1.01% in [17]; -1.73% in [18]. Further, the inhibition came to 5.15% in [19] and 0.9% in assay [20].
Take `Nc1nonc1-c1nc2cnccc2n1C1CCCCC1`: the inhibition was 2.98% in [1]; 34.3% in [2]; 78% in assay [3]; 23.4% in [4]; 71.2% in assay [5]; -2.75% in assay [6]. Moreover, the inhibition in [7] is -0.12%; in [8] it was 66.1%; in assay [9], 90.8%; in assay [10] it was 62.5%; in [11], 90%; in [12], -0.6%. The inhibition in assay [13] is 16.1%; in assay [14], 0.63%; in [15] it was 10.3%; in [16] it was -0.52%; in assay [17] it was -0.67%; in assay [18], -1.37%. Besides, the results for the inhibition in assay [19] and in assay [20] were 1.38% and -0.87%, respectively.
In the case of `NC(=O)c1sc(-n2cnc3cc(C(F)(F)F)ccc32)cc1OCc1ccccc1Br`, the inhibition is -0.53% in [1]; -0.2% in [2]; 1.95% in [3]; -0.04% in [4]; 0.72% in assay [5]; 1.75% in assay [6]. In addition, the inhibition in [7] is 0.34%; in [8], 1.61%; in assay [9] it was 2.55%; in assay [10] it was 1.16%; in assay [11] it was 2.38%; in [12] it was -3.51%. The inhibition in assay [13] is 0.77%; in [14], -0.26%; in [15] it was 2.95%; in assay [16], 0.9%; in assay [17], 1.72%; in assay [18] it was 0.51%. Moreover, the inhibition in [19] was 2.13%; in assay [20] it was 3.5%.
`NS(=O)(=O)c1ccc(N/C=C2\C(=O)Nc3ccc4ncsc4c32)cc1`: the inhibition was 9.47% in assay [1]; 21.7% in assay [2]; 74.4% in [3]; 9.26% in assay [4]; 44.9% in [5]; 6.51% in assay [6]. Further, the inhibition turned out to be 29% in assay [7]; 25.2% in assay [8]; 62.8% in [9]; 26.1% in [10]; 65.1% in [11]; 3.83% in [12]. The inhibition amounted to 34.7% in [13]; 1.88% in assay [14]; 11.8% in assay [15]; 5.59% in assay [16]; 20.2% in assay [17]; 8.37% in [18]. In addition, the inhibition in assay [19] came to 31.1%; in assay [20], 5.66%.
`CCn1c(-c2nonc2N)nc2c(C#CC(C)(C)O)ncc(OC[C@@H]3CCCN3)c21`: the inhibition in assay [1] was -0.53%; in assay [2] it was -0.49%; in assay [3], -0.73%; in assay [4] it was -2.29%; in assay [5], -1.07%; in [6] it was 0.4%. Besides, the inhibition is -2.07% in assay [7]; 9.78% in [8]; 44.4% in assay [9]; 9.2% in [10]; 46.9% in [11]; -6.24% in assay [12]. Moreover, the inhibition is 6.03% in assay [13]; 0.03% in assay [14]; 0.31% in assay [15]; -0.05% in assay [16]; 0.92% in assay [17]; 1.59% in assay [18]. In addition, the inhibition in [19] stood at 1.3%; in assay [20], 1.69%.
For `CCn1c(-c2nonc2N)nc2c(C#CCN)ncc(OCCCN)c21`, the inhibition was -1.34% in [1]; 1.67% in assay [2]; 4.43% in [3]; 5.17% in assay [4]; 7.49% in [5]; -2.75% in [6]. The inhibition is -1.66% in assay [7]; 0.52% in [8]; 9.28% in [9]; 3.41% in assay [10]; 14.4% in assay [11]; 3.64% in assay [12]. Besides, the inhibition in assay [13] was 2.54%; in [14] it was 1.45%; in [15], 2.86%; in assay [16] it was -2.82%; in assay [17] it was -3.07%; in assay [18] it was -2.43%. The inhibition in assay [19] is -4.85%; in [20], -3.01%.
As for `COc1cccc(-n2ncc3c(N/N=C/c4ccncc4)ncnc32)c1`, the inhibition in [1] is 19.3%; in assay [2], 28.7%; in assay [3], 72.3%; in assay [4], 16.2%; in [5] it was 53.9%; in assay [6] it was 14.2%. In addition, the inhibition was 58.9% in assay [7]; 85.7% in [8]; 90% in assay [9]; 83.4% in [10]; 89.2% in assay [11]; 26.6% in [12]. In addition, the inhibition in assay [13] was found to be 69.8%; in [14] it was 19.6%; in [15] it was 61.3%; in [16], 0.79%; in [17], 11.2%; in assay [18], 5.32%. Also, the inhibition in assay [19] is 7.16%; in [20], 4.96%.

The values are drawn from ChEMBL document CHEMBL1961873, “Compounds: GSK PKIS; Assays: Nanosyn kinase panel” (2012).
